Activity calls are given as the source filed them. Rule for the calls: active = hit-call score of the fitted dose curve at least 0.9, where 1 is the maximum; inactive = score below 0.9.
Experiment: CCTE_Shafer_MEA_acute_cross_correlation_area: CCTE's Neural Acute Assay for Area of Cross Correlation, Shafer Lab (AID 2284024);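 note: area under pooled inter-electrode spike cross-correlation near zero lag as percent change from own baseline; curves fitted for loss of cross-correlation area so actives lower synchrony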
How it was run: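 Primary rat cortical neurons on 48-well MEA plates (16 electrodes/well) were recorded 40 min at baseline on DIV 13 or 15, then 40 min with compound (0.03-40 uM) at 37 C; cross-correlation area expressed as percent change from baseline.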
In the case of `CCC(C)(C)c1ccc(O)c(C(C)(C)CC)c1`, the outcome is reported as “inactive”. In the case of `O=C(Nc1ccc2[nH]ccc2c1)c1cc2cc(F)ccc2n1Cc1cccc(F)c1`, the outcome is reported as “inactive”. For `CC(=O)OC(c1ccccc1)C(Cl)(Cl)Cl` (stereo unspecified), the outcome was “inactive”. In the case of `C[C@]12CCC(=O)C[C@@H]1CC[C@@H]1[C@@H]2CC[C@]2(C)[C@@H](O)CC[C@@H]12`, the outcome is reported as “inactive”. In the case of `ClC1(Cl)C2(Cl)C3(Cl)C4(Cl)C(Cl)(Cl)C5(Cl)C3(Cl)C1(Cl)C5(Cl)C24Cl` (stereo unspecified), the outcome is reported as “inactive”. With `O=C1C2(Cl)C3(Cl)C4(Cl)C(Cl)(Cl)C5(Cl)C3(Cl)C1(Cl)C5(Cl)C24Cl` (stereo unspecified) the outcome was “inactive”. With `O=C(O)C(F)(F)C(F)(F)C(F)(F)C(F)(F)C(F)(F)C(F)(F)C(F)(F)C(F)(F)C(F)(F)C(F)(F)F` the outcome was “inactive”. With `CCOP(=S)(OCC)SCSP(=S)(OCC)OCC` the outcome was “inactive”. With `COC(=O)Cc1ccccc1` the outcome was “inactive”. In the case of `CC(C)(C)c1cc(O)ccc1O`, the outcome is reported as “inactive”. For `C=C(C)C(=O)[O][Sn]([CH2]CCC)([CH2]CCC)[CH2]CCC`, the AC50 was 0.0108 µM (active). With `CC(C)(c1ccccc1)c1ccc(O)c(C(C)(C)c2ccccc2)c1` the outcome was “inactive”. In the case of `CC(C)(C)CC(C)(C)c1ccc(O)cc1`, the outcome is reported as “inactive”. For `CC(C)(OO)c1ccccc1`, the outcome was “inactive”. With `CCCCCCCCc1ccc(O)cc1` the outcome was “inactive”. In the case of `CCN1CCC2(CC1)COc1cc3c(cc12)N(C(=O)c1ccc(-c2ccc(-c4nnc(C)o4)cc2C)cc1)CC3`, the outcome is reported as “inactive”. For `CCC(=O)C(CC(C)N(C)C)(c1ccccc1)c1ccccc1` (stereo unspecified), the AC50 was 0.062 µM (active). In the case of `CC(=O)[O][Hg][c]1ccccc1`, the AC50 is reported as 0.713 µM (active).

Experiment: CCTE_Shafer_MEA_acute_cross_correlation_HWHM: CCTE's Neural Acute Assay for Cross Correlation at Half Width at Half Maximum, Shafer Lab (AID 2284026);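 note: percent change per well from pre-dose baseline in spike cross-correlogram half width; hits are a decrease in cross-correlogram half width relative to DMSO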;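 for outcome: spontaneous network firing of rat primary cortical neurons on multiwell microelectrode arrays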
How it was run: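 Primary rat cortical neurons on 16-electrode MEA wells; 40-min baseline on DIV 13 or 15, then 40-min recording with compound (0.03-40 uM) at 37 C. HWHM of spike cross-correlogram expressed as percent change from baseline per well, DMSO reference.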
In the case of `CCC(C)(C)c1ccc(O)c(C(C)(C)CC)c1`, the AC50 is reported as 9.83 µM (active). For `O=C(Nc1ccc2[nH]ccc2c1)c1cc2cc(F)ccc2n1Cc1cccc(F)c1`, the outcome was “inactive”. With `CC(=O)OC(c1ccccc1)C(Cl)(Cl)Cl` (stereo unspecified) the AC50 was 24.9 µM (active). For `C[C@]12CCC(=O)C[C@@H]1CC[C@@H]1[C@@H]2CC[C@]2(C)[C@@H](O)CC[C@@H]12`, the AC50 was 33.3 µM (active). With `O=C(O)C(Cl)(Cl)Cl` the outcome was “inactive”. With `ClC1(Cl)C2(Cl)C3(Cl)C4(Cl)C(Cl)(Cl)C5(Cl)C3(Cl)C1(Cl)C5(Cl)C24Cl` (stereo unspecified) the outcome was “inactive”. In the case of `O=C1C2(Cl)C3(Cl)C4(Cl)C(Cl)(Cl)C5(Cl)C3(Cl)C1(Cl)C5(Cl)C24Cl` (stereo unspecified), the AC50 is reported as 7.01 µM (active). For `O=C(O)C(F)(F)C(F)(F)C(F)(F)C(F)(F)C(F)(F)C(F)(F)C(F)(F)C(F)(F)C(F)(F)C(F)(F)F`, the outcome was “inactive”. With `CCOP(=S)(OCC)SCSP(=S)(OCC)OCC` the AC50 was 32.7 µM (active). With `COC(=O)Cc1ccccc1` the outcome was “inactive”. In the case of `CC(C)(C)c1cc(O)ccc1O`, the AC50 is reported as 29.3 µM (active). With `C=C(C)C(=O)[O][Sn]([CH2]CCC)([CH2]CCC)[CH2]CCC` the outcome was “inactive”. For `CC(C)(c1ccccc1)c1ccc(O)c(C(C)(C)c2ccccc2)c1`, the AC50 was 9.24 µM (active). For `CC(C)(C)CC(C)(C)c1ccc(O)cc1`, the AC50 was 36.4 µM (active). For `CC(C)(OO)c1ccccc1`, the outcome was “inactive”. With `CCCCCCCCc1ccc(O)cc1` the AC50 was 9.18 µM (active). With `CCN1CCC2(CC1)COc1cc3c(cc12)N(C(=O)c1ccc(-c2ccc(-c4nnc(C)o4)cc2C)cc1)CC3` the AC50 was 31.2 µM (active). In the case of `CC(=O)[O][Hg][c]1ccccc1`, the AC50 is reported as 33.9 µM (active).

From PubChem BioAssay (EPA / NIEHS)
